“And” between values parts separate entries of the source, which are not always exact repeats. Equal entries are not always repeated. Records with an inconclusive call do not appear. Some structures have more than one record in an assay (separate samples or runs), and their calls can disagree. Unmarked numbers belong to inactive results. The source made the active and inactive calls. Calls come from the whole dose curve; as a rule, active = well fitted inhibition curve with a large enough effect; inconclusive = small, poorly fitted or top-dose-only effect; inactive = flat fitted curve, though single readings scatter.
Tests used:
[1] = Drug repurposing screens with cells derived from glioblastoma tumor samples (AID 1345199); conditions: GBM patient neurospheres viability, ATP luminescence, 48 h; note: nearly all actives have a fitted effect of over 40% in size
Summary of the method: (§1)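 Primary testing used CD133+ neurospheres from four GBM patients, seven concentrations, 48 h exposure and ATP-based viability; confirmation added three slower-growing patient lines.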

astro = control astrocytes; assay: as above; conditions: viability, ATP luminescence, 48 h; series mostly up to 45.9 µM
Summary of the method: as §1

[2] = at 45.9 µM (top of the series), tumour line B
[3] = at 45.9 µM (top of the series), tumour line D
[4] = at 46 µM (top of the series), tumour line A
[5] = at 46.1 µM (top of the series), tumour line C
% is set by controls: 0 for no effect and ±100 for the full control effect; potency is the fitted concentration of half-maximal effect.

| SMILES | activity, negative = cell killing [1, 2] | activity, negative = cell killing [1, 3] | activity, negative = cell killing [1, 4] [%] | activity, negative = cell killing [1, 5] | Potency ([1]; tumour line A) | Potency (astro) |
| --- | --- | --- | --- | --- | --- | --- |
| COc1cc2c(c(OC)c1OC)-c1c(cc3c(c1OC)OCO3)C[C@@H](C)[C@](C)(O)C2 | -5.29% and -6.75% | -7.05% and -25.9% | -25 | -33.4% and -14.4% | 22.4 µM (active) | inactive |
| CC#CCC(C)[C@H](O)/C=C/[C@@H]1[C@H]2C/C(=C/CCCC(=O)O)C[C@H]2C[C@H]1O (some centres not stated) | -8.92% | -4.73% |  | -5.69% | 17.8 µM (active) |  |
| COc1ccc(C2NC(=S)N3C(c4ccc(OC)c(OC)c4)NC(=S)N23)cc1OC (configuration not stated) | -19.2% | -8.84% |  | 3.81% |  |  |
| O=S(O)CO | 4.97% | -2.6% |  | -1.44% |  |  |
| C[C@H](CSC(=O)c1ccccc1)C(=O)N1C[C@@H](Sc2ccccc2)C[C@H]1C(=O)O | -6.07% | 2.27% | -16.6 | -10.8% |  |  |
| CCCN(CC)C(CC)C(=O)Nc1c(C)cccc1C (configuration not stated) | -5.49% | -11.8% | -28.6 | -9.76% |  |  |
| CO/N=C(\C(=O)N[C@@H]1C(=O)N2C(C(=O)OCOC(=O)C(C)(C)C)=C(/C=C\c3scnc3C)CS[C@H]12)c1csc(N)n1 | -2.3% | -0.209% | -23.3 | -3.78% |  |  |
| CCCCOC(=O)C(=O)Nc1cccc(-c2nn[nH]n2)c1 | -12.5% | 2.48% |  | -2.11% |  |  |
| CCCCCCCCCCCCCCCC(=O)OC/C=C(C)/C=C/C=C(C)/C=C/C1=C(C)CCCC1(C)C | -7.71% | 9.03% |  | 0.655% | 20 µM (active) |  |
| CC(=O)OCC(=O)[C@@]1(O)[C@H](C)C[C@H]2[C@@H]3C[C@H](F)C4=CC(=O)C=C[C@]4(C)[C@H]3[C@@H](O)C[C@@]21C | 1.71% | 2.28% | -12.7 | 13.2% |  |  |
| CCCCc1cc2c(=O)c(C(=O)OC)c[nH]c2cc1OCc1ccccc1 | -16.1% | -19.6% |  | -7.65% |  |  |
| CC(=O)O[C@H]1CC[C@@]2(C)C(=CC[C@@H]3[C@@H]2CC[C@]2(C)C(c4cccnc4)=CC[C@@H]32)C1 | -19.3% |  |  | -13.1% | 11.2 µM (active) |  |
| O=C(O)[C@@H](O)[C@H](O)[C@H](O)[C@@H](O)C(=O)O (tested in a mixture with another compound) | -6.98% | -10.8% |  | -8.08% |  |  |
| CC1(C)C2CC[C@]3(C)[C@H](C(=O)C=C4[C@@H]5C[C@@](C)(C(=O)O)CC[C@]5(C)CC[C@]43C)[C@@]2(C)CC[C@@H]1O[C@H]1O[C@H](C(=O)O)[C@@H](O)[C@H](O)[C@H]1O[C@@H]1O[C@H](C(=O)O)[C@@H](O)[C@H](O)[C@H]1O (some centres not stated) | -4.03% | -9.47% | -26.6 | -1.2% |  |  |
| CC1(C)S[C@@H]2[C@H](NC(=O)C(C(=O)Oc3ccc4c(c3)CCC4)c3ccccc3)C(=O)N2[C@H]1C(=O)O (some centres not stated) | -10.7% | -5.29% | -6.42 | 7.9% |  |  |
| Cc1cc(Nc2ccccc2C(=O)O)ccc1Cl | -5.77% | -31.8% |  | -18% |  |  |
| OCC(O)COc1ccc(Cl)cc1 (configuration not stated) | -4.12% | -2.58% | -5.56 | -6.48% |  | inactive |
| Cn1nnnc1SCC1=C(C(=O)O)N2C(=O)[C@@H](NC(=O)[C@H](OC=O)c3ccccc3)[C@H]2SC1 | -10.5% | -17.5% | -11.9 | -8.9% |  |  |
| NCCCC[C@H](NC(=O)[C@@H]1CCCN1C(=O)[C@@H]1CSSC[C@H](N)C(=O)N[C@@H](Cc2ccccc2)C(=O)N[C@@H](Cc2ccccc2)C(=O)N[C@@H](CCC(N)=O)C(=O)N[C@@H](CC(N)=O)C(=O)N1)C(=O)NCC(N)=O | -4.48% | -4.17% | -29.5 | -22.2% |  |  |
| O=P(O)(O)C(Sc1ccc(Cl)cc1)P(=O)(O)O | 3.66% | -1.38% | -1.1 | -7.59% |  | inactive |

| SMILES | activity, negative = cell killing [1, 2] | activity, negative = cell killing [1, 3] | activity, negative = cell killing [1, 4] [%] | activity, negative = cell killing [1, 5] | Potency ([1]; tumour line A) | Potency (astro) |
| --- | --- | --- | --- | --- | --- | --- |
| C/C(=C(\CCOC(=O)c1ccccc1)SS/C(CCOC(=O)c1ccccc1)=C(/C)N(C=O)Cc1cnc(C)nc1N)N(C=O)Cc1cnc(C)nc1N | -18% | -28% |  | -22.5% | 35.5 µM (active) | inactive |
| CCOC(=O)[C@H](CCc1ccccc1)N[C@@H](C)C(=O)N1CC2(C[C@H]1C(=O)O)SCCS2 | -13.1% | 3.06% | -27.1 | 2.21% |  | inactive |
| O=C(OCCO)c1ccccc1O | -4.1% | 8.11% | -21.4 | -4.97% |  | inactive |
| C[C@H]1C[C@H]2[C@@H]3CCC4=CC(=O)C=C[C@]4(C)[C@@]3(F)[C@@H](O)C[C@]2(C)[C@@]1(O)C(=O)CCl | 1.74% | -15.9% |  | 12.3% | 35.5 µM (active) | inactive |
| CCN1CCCC1CNC(=O)c1cc(S(=O)(=O)CC)ccc1OC (configuration not stated) | -1.25% and -14.5% | -0.732% and -9.3% | -20 | 11.5% and 15.2% |  | inactive |
| C=C[C@]1(C)C[C@@H](OC(=O)CO)[C@]2(C)[C@H](C)CC[C@]3(CCC(=O)[C@H]32)[C@@H](C)[C@@H]1O | -6.6% | -13.7% | -29.8 | -2.01% |  | inactive |
| CC(C)(S)C(=O)N[C@@H](CS)C(=O)O | -12.3% and -6.78% | -24.6% and -16.1% |  | -15.9% and -10.8% | 39.8 µM (active) | inactive |
| C1CNCCN1 | -11% | -24.6% | -15.8 | -0.46% |  | inactive |
| CCCCCC(O)/C=C/C=O (configuration not stated) | 5.27% | -8.74% | -27.6 | 8.89% |  | inactive |
| O=C1C(c2[nH]c3ccc(S(=O)(=O)O)cc3c2O)=Nc2ccc(S(=O)(=O)O)cc21 | -3.91% and -0.988% and -8.05% | -5.52% and -3.79% and -6.7% | -11.9 | 2.85% and 2.31% and 15% |  | inactive |
| CS(=O)(=O)OCCCNCCCOS(C)(=O)=O | 5.52% | -25.4% |  | 2.38% | 39.8 µM (active) | inactive |
| NC(=O)C[C@@H](N)C(=O)O | 8.61% | -4.07% | 26.7 | 22.9% |  | inactive |
| O=S(O)CNc1ccc(S(=O)(=O)c2ccc(NCS(=O)O)cc2)cc1 | -3.7% | 0.377% | -17.9 | -2.81% |  | inactive |
| CS(=O)(=O)Nc1cc2occ(NC=O)c(=O)c2cc1Oc1ccccc1 | -8.06% | -12.9% | -16.3 | 0.0891% |  | inactive |
| CSCC[C@H](NC(=O)[C@H](Cc1ccc(OS(=O)(=O)O)cc1)NC(=O)[C@@H](N)CC(=O)O)C(=O)NCC(=O)N[C@@H](Cc1c[nH]c2ccccc12)C(=O)N[C@@H](CCSC)C(=O)N[C@@H](CC(=O)O)C(=O)N[C@@H](Cc1ccccc1)C(N)=O | -12.8% and -14.6% | -10.7% and -3.46% | -8.64 | 9.45% and -3.35% |  | inactive |
| CCCC(=O)O[C@]1(C(=O)COC(=O)CC)[C@@H](C)C[C@H]2[C@@H]3CCC4=CC(=O)C=C[C@]4(C)[C@@]3(F)[C@@H](O)C[C@@]21C | -13% | -14.2% |  | 9.54% | 12.6 µM (active) | inactive |
| CC(=O)N[C@@H](C=O)[C@H](O)[C@H](O)[C@@H](O)CO | -7.64% and 0.13% | -11.8% and 0.539% | 1.93 | 6.46% and 10.4% |  | inactive |
| CCC(CN)CC(C)CCNCC(O)CNCC(C)CC(CC)CN (configuration not stated) | -0.989% | -7.35% | -19.2 | -0.671% |  | inactive |
| Nc1c(CC(=O)O)cccc1C(=O)c1ccccc1 | -6.42% and -16.2% | 1.99% and -19.1% | -11.4 | -6.15% and -12.2% |  | inactive |

— PubChem BioAssay (NCATS)
